Test results published in ChEMBL document CHEMBL3988442, “University of Dundee, Small-Polar-MMV Screening Library” (2021).
Hit rate of the full screen: of about 48,000 compounds, about 13,000 (27%) showed an effect of 50% or more. This is one part of the list.

Tested on: Wolbachia pipientis
Assay: Anti-Wolbachia Cell-Based Screen
Assay type: functional
Set-up: scale not given: in the data most compounds retested in dose-response had high values
Conditions: 5 µM

SMILES	Percent Effect
O=C(Nc1ccc(OCc2cccc(F)c2)c(F)c1)C1COCCO1 (stereo unspecified)	-24.38%
CN1CCN([C@@H]2CN(C(=O)c3cc4cccc(F)c4[nH]3)C[C@H]2O)CC1	104.7%
CCN(C(=O)c1cccc2c1OCO2)c1ccccc1	-1.465%
CC(NC(=O)Nc1cccnc1N1CCCC1)c1nncn1C (stereo unspecified)	-5.724%
COCCN(Cc1ccc(F)cc1Cl)C(=O)c1csnn1	2.289%
CCS(=O)(=O)N1CCC(c2nccn2Cc2ccccn2)CC1	-0.918%
O=C(CN1CCNC1=O)N1CCc2nnc(-c3ccccc3)n2CC1	-8.724%
CN[C@@H]1CCC[C@@H](Oc2ccccc2Oc2ccc(C)cc2)[C@@H]1O	109.8%
CN(Cc1cnn(C)c1)c1nccc(-c2cc(C(=O)O)ccn2)n1	109.1%
O=C(c1cc(C2CC2)on1)N1CC[C@]2(C[C@H](Oc3cccnc3)CO2)C1	-8.078%
COc1ccc(OC)c(C(=O)N2CCC(Nc3cccnc3)CC2)c1	94.46%
CSc1ncccc1C(=O)N1C[C@H]2CC[C@@H]1CN(C(C)=O)C2	3.365%
CC(=O)N(Cc1ncc(C)o1)C1CCN(Cc2ccncc2Cl)C1 (stereo unspecified)	-1.852%
Cc1nc(C)c(C(=O)N2CCCc3c(F)cccc32)o1	-18.15%
CCOC(=O)[C@]12CCCN(Cc3nccs3)C[C@H]1CN(S(C)(=O)=O)C2.O=C(O)C(F)(F)F	-4.113%
O=C(CC1CC1)N1CCC2(CCCN(CCOc3ccccc3)C2)C1.O=C(O)C(F)(F)F (stereo unspecified)	117.3%
Cc1nc[nH]c1-c1nnc(SCC(=O)O)n1-c1ccccc1C(F)(F)F	-17.22%
CCc1ccccc1OCCN(C)C(=O)CCN1CCCCO1	-13.9%
CCNC(=O)c1ccc2ccc(N(CC)CC)n2c1	1.029%
COc1cccc2c1OCC(C(=O)N(C)CCCc1cnn(C)c1)C2 (stereo unspecified)	-4.921%
CCOCC(=O)NCCc1ccc(I)s1	-15.02%
Cc1ccc2nc(CN3CCN(C4CCCC4)C(=O)C3)cc(O)c2c1	1.578%
O=C(CN1CC(n2cccn2)C1)NCC1(c2ccccc2)CCC1	14.59%
Fc1ccc2[nH]c(C3CCCN3CCCn3cccn3)nc2c1 (stereo unspecified)	-31.47%

SMILES	Percent Effect
COc1ccc(S(=O)(=O)C(F)(F)F)cc1NC(=O)CSCC#N	5.684%
Cc1cccc(CN2CCCC(O)(CNCCN3CCCCC3)C2=O)c1 (stereo unspecified)	-21.92%
Cn1ccnc1CN1CCN(CC(O)c2ccc(F)c(F)c2)CC1 (stereo unspecified)	-1.464%
Cn1cnc2c1C(COCc1cccnc1)N(Cc1ccccc1)CC2 (stereo unspecified)	2.197%
CCn1[nH]c(C)c2c(C(F)(F)C(F)(F)F)cc(=O)nc1-2	-26.97%
Cc1nc(CNc2ccc(C(=O)NCc3ccco3)cc2C)no1	-9.034%
O=C(CC1CCCC1)N1CCCC1c1ccc(CN2CCOCC2)cn1 (stereo unspecified)	123.2%
CCc1ccc(NC(=O)c2cnc(N3CCN(C)CC3)nc2C)cc1	0.5656%
CC1c2ncc(Cn3cncn3)n2CCN1C(=O)C1CCOCC1 (stereo unspecified)	-2.006%
COc1ncc(CN2CC[C@@](C)(O)[C@H](Oc3cccc(F)c3)C2)cn1	2.732%
CCS(=O)(=O)N1CC[C@H]2C(=O)N(Cc3cccnc3)CCO[C@H]2C1.O=C(O)C(F)(F)F	-12.91%
O=C(O)C(F)(F)F.O=C1COC2(CCN(c3ncccn3)CC2)CN1	1.956%
CN(c1ncc(S(N)(=O)=O)s1)C1CCC1	11.92%
CCNc1ccnc(NC2CCN(CC(N)=O)CC2)n1	2.921%
Cc1nc(C2CCCN(C(=O)c3ccncc3)C2)c2sccn12 (stereo unspecified)	112%
Cl.O=C(NC1CCCC1)C1(Cc2cc(C3CCOC3)no2)CCNCC1 (stereo unspecified)	131.3%
COC(=O)NCCCC(=O)NCC1(c2cccc(Cl)c2)CC1	-5.013%
CCc1noc(CN2CCCC(Cn3nc(C)nc3C)C2)n1 (stereo unspecified)	134.9%
c1ccc(OCc2noc(CN3CCN(C4CCCC4)CC3)n2)cc1	4.136%
COCCN1CCC2(CC1)CC1(CCN(S(C)(=O)=O)CC1)N(C)C2=O.O=C(O)C(F)(F)F	-9.423%
CN(CCc1ccncc1)C(=O)C1CSCN1C(=O)C(C)(C)C (stereo unspecified)	-12.64%
CC(C)c1noc(C[S+]([O-])CC(=O)Nc2cc(F)ccc2F)n1 (stereo unspecified)	-11.5%
CCOC(=O)N1CCN(c2nc(N3CCCC3)c3ccccc3n2)CC1	-6.467%
CN1C(=O)CC(C(=O)O)C12CCN(Cc1cc(Cl)ccc1F)CC2 (stereo unspecified)	-0.96%

SMILES	Percent Effect
CNc1cc(C2CCCN(C(=O)c3ccc(=O)[nH]n3)C2)ccn1 (stereo unspecified)	169.1%
O=C(c1ccoc1)N1C[C@H]2CC[C@@]3(N=C(c4ccccc4)NC3=O)[C@H]2C1	-13.12%
Cc1cccc2[nH]c(C3CCCN(Cc4ccc(CO)o4)C3)nc12 (stereo unspecified)	-5.911%
CCOc1ccccc1CNC(=O)N1CCC(n2cncn2)CC1	121.4%
Cc1cc(Cc2ccc(F)cc2)cc(C2CCCNC2)n1 (stereo unspecified)	73.78%
CC(C)c1cc(N[C@H](C(N)=O)C(C)C)n2nccc2n1	-22.97%
CN1CCC(c2nnc(CN3CCC(O)CC3)n2C)CC1	-6.188%
CCOC(C)c1noc(CN2CCN(c3nnc(C)s3)CC2)n1 (stereo unspecified)	-0.8403%
CNc1ccnc(N2C[C@@H](C)[C@](O)(C3CC3)C2)n1	0.4082%
NC(=O)C(CNC(=O)CCc1ccsc1)Cc1ccc(F)cc1 (stereo unspecified)	115.1%
CC(C)COCC1CN(Cc2ccsc2)Cc2ncn(C)c21 (stereo unspecified)	90.56%
Cc1cccc(CN2Cc3[nH]nc(COCc4nccs4)c3C2)n1.O=C(O)C(F)(F)F	-5.307%
CC(C)N1CCC(NC(=O)NCc2ccccc2)CC1	1.205%
CC(=O)NC[C@H]1COCc2nc3c(C)cccc3n21	4.229%
CC(=O)N1CCN([C@@H]2CN(C(=O)c3ccccc3)C[C@H]2O)CC1	163.7%
O=C(Nc1ccccc1)[C@H]1O[C@H](CCN2CCCCC2)CC[C@@H]1O	-9.518%
Cc1nc(C)c2c(n1)CCN(C(=O)CN(C)C)CC2	-4.048%
Cc1nn(C)c(C)c1CCC(=O)Nc1cn(C)c(=O)n(C)c1=O	-11.84%
CC(C)(C)c1n[nH]cc1CNC1CCC(OCC(F)(F)F)CC1.Cl (stereo unspecified)	88.78%
Cn1nc(-c2ccc(F)cc2)cc1C(=O)NCCn1ccnc1	186.2%
CN(C)c1cc2c(nn1)CCN(C(=O)c1cc3c(s1)CCOC3)C2	-8.36%
CCC(CO)N(Cc1cccc(-n2cccn2)c1)Cc1cccs1 (stereo unspecified)	3.193%
Fc1cccc(CN2CCOC3(COCCN(CC4CC4)C3)C2)c1.O=C(O)C(F)(F)F.O=C(O)C(F)(F)F (stereo unspecified)	100.6%
CC(C)c1nnc2n1CCN(C(=O)c1ccc3c(c1)COC3)C2	4.471%

SMILES	Percent Effect
Cc1nc(CN2CCC(Oc3ccc(F)cc3C)(C(=O)O)CC2)co1	-0.386%
Cc1ncsc1C(=O)N(C)CCc1ccncc1	-1.181%
N#Cc1ccccc1N1CCCN(C(=O)CCc2nccs2)CC1	6.343%
Cc1nc(O)cc(C2CCN(Cc3cccc(F)c3F)C2)n1.O=C(O)CC(O)(CC(=O)O)C(=O)O (stereo unspecified)	-5.944%
CN(C)CCOCC1CN(Cc2cccc(F)c2)Cc2nccn2C1.O=C(O)C(F)(F)F.O=C(O)C(F)(F)F (stereo unspecified)	63.4%
Cc1nc(CN2CCCN(C(=O)C3(C#N)CCCCC3)CC2)cs1	-0.8463%
CN(Cc1cc(-c2ccncc2)no1)C(=O)[C@@H]1CSCN1C	2.417%
COc1c(CNCc2ccc(N3CCOCC3)nc2)c(C)nn1C	-5.256%
CN(C)C(=O)N1CCN(C(=O)c2ccc(Cl)cc2)CC2(CNC(=O)C2)C1 (stereo unspecified)	-1.625%
CCCNc1ccc(C(=O)NCCc2ccc(Cl)cc2)cn1	106.9%
Cc1c(C(=O)N(C)c2ccccc2)cccc1N(C)S(C)(=O)=O	104.7%
Cc1ccccc1N1CCCN(C(=O)CCc2ccncc2)CC1	5.689%
COCCS(=O)(=O)NC(=O)c1nnn(-c2ccc(F)cc2)c1C1CC1	-1.625%
Cn1ccnc1CNc1ccc(F)c(N2CCCS2(=O)=O)c1	0.7519%
CC(C)Nc1nc(O)cc(C2CC(=O)N(C3CCCCC3)C2)n1 (stereo unspecified)	137.6%
Cc1cc(C2CCCN(C(=O)c3ccc(OCC4CC4)nc3)C2)n[nH]1 (stereo unspecified)	-13.31%
N#Cc1ccc(OC2CCN(CC(=O)NCC(F)(F)F)CC2)cc1	6.533%
O=C(Nc1ccc(-n2ccnc2)c(F)c1)C1CCN(C(=O)C2CC2)CC1	-14.41%
Cc1ccc(C(=O)Cc2c(Cl)nc3n(C)c(=O)n(C)c(=O)n23)cc1	91.64%
CC(NC(=O)Nc1nccs1)c1ccncc1 (stereo unspecified)	-0.7222%
Cc1nc(CN2C(=O)COC3(CCN(Cc4ccsc4)CC3)C2C)cs1.O=C(O)C(F)(F)F (stereo unspecified)	114.5%
CCn1c(N)nc2cc(C(=O)N3CC(c4ccccn4)C3)cnc21	10.45%
O=C(O)C(F)(F)F.O=C([C@H]1CN(CCc2ccccc2)C[C@H]2OCC[C@@H]12)N1CCCO1	-7.584%
Cc1cc(CN2CCC(CNC(=O)c3ccc4[nH]cnc4c3)C2)[nH]n1 (stereo unspecified)	4.896%
